Results published in paper PMC5700166.
Changes are numbered by the printed parent chain.

Assays:
Test in all cases: protein-binding microarray (PBM); PBM: ~300 nM protein, 6 mM HEPES pH 7.8, 80 mM KCl, 0.5 mM EDTA, 0.5 mM EGTA, 6% glycerol, 35 ng/ul poly-dIdC, 1% milk, 1 h, room temperature; Ap Aiptasia and Nv Nematostella (sea anemones) / Co Capsaspora / Aq Amphimedon (sponge) / Dm Drosophila / Hu human; RHD is the Rel homology domain; high values mean tight binding
Conditions in all cases: dsDNA, one strand shown
[1] = target: T1, GST-Ap-NF-kB RHD (Exaiptasia pallida (Aiptasia), UniProt A0A913YAJ5 2-422)
T1 sequence: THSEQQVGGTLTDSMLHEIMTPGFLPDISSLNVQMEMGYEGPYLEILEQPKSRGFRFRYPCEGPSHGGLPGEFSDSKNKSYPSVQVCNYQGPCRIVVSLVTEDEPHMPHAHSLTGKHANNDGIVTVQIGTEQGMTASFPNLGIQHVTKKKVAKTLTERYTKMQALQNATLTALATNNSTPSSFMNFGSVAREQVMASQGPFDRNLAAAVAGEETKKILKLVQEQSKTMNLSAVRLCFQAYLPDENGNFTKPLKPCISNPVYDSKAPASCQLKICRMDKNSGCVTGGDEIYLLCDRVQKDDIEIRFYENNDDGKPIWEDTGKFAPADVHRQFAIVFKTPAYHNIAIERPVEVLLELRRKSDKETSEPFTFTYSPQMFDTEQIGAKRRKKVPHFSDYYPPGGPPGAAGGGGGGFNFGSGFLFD

[2] = target: T2, GST-Nv-NF-kB (Cys allele) (Nematostella vectensis, UniProt E5G601 2-411)
T2 sequence: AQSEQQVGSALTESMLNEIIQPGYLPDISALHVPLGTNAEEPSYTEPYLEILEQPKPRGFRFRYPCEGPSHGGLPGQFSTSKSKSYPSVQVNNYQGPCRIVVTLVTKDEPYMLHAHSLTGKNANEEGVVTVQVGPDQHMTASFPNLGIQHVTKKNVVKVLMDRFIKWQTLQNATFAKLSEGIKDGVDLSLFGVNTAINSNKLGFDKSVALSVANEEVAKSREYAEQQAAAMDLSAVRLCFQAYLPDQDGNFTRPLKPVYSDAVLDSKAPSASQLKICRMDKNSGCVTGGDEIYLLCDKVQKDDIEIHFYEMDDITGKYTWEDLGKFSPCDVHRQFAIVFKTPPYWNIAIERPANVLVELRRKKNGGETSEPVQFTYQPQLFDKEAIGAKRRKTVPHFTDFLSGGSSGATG

[3] = target: T3, GST-Nv-NF-kB (Ser allele) (Nematostella vectensis, UniProt A7UNT2 2-411)
T3 sequence: T2 sequence with Q21R, C66S, S207N, E215Q, V217A, E225K, A268E, D399E

[4] = target: T4, GST-Co-NF-kB (Capsaspora owczarzaki, UniProt F1ARL5 200-546)
T4 sequence: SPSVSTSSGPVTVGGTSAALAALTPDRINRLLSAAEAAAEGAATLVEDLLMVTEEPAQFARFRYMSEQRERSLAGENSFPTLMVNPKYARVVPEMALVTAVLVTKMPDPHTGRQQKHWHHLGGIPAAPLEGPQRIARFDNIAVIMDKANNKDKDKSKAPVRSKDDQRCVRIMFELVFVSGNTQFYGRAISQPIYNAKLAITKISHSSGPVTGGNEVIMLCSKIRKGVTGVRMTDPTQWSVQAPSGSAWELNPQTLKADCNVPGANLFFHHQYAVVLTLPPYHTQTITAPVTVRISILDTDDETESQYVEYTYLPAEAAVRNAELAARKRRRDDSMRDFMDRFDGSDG

[5] = target: T5, GST-Dm-Relish (Drosophila melanogaster, UniProt Q94527 99-473)
T5 sequence: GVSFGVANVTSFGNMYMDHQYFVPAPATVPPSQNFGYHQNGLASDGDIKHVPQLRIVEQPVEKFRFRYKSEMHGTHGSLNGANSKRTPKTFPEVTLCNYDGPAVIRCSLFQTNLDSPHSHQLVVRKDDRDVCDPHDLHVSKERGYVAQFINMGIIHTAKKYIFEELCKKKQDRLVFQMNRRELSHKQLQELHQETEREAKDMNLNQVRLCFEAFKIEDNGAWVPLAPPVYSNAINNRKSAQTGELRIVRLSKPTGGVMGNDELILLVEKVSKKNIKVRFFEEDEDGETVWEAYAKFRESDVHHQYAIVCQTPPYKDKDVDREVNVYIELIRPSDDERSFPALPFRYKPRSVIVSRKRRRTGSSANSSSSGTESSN

[6] = target: T6, GST-Aq-NF-kB (Amphimedon queenslandica, UniProt A9Y5G7 2-389)
T6 sequence: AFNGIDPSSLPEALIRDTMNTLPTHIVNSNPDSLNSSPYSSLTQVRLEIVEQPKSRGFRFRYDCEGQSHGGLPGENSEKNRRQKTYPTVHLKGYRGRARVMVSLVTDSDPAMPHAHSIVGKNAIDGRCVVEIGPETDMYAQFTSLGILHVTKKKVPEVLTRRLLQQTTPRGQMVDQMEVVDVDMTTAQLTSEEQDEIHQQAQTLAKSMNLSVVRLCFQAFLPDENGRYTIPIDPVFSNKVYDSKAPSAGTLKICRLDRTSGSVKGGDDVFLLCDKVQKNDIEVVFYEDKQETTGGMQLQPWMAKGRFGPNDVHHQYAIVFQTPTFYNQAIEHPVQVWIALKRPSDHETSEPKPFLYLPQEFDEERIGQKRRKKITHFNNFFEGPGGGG

[7] = target: GST-Hu-p50 (Homo sapiens, UniProt P19838 7-356)
Sequence of GST-Hu-p50 (P19838 7-356): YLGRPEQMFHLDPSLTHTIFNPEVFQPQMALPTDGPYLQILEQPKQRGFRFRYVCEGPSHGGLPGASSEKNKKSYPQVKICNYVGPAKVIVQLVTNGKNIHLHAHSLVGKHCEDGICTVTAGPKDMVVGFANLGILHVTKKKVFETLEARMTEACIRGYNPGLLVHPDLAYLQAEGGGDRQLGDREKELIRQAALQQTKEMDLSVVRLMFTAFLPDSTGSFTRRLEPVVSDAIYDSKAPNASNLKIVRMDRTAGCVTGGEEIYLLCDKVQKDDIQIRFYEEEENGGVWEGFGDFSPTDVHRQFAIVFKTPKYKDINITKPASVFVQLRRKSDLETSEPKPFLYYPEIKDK

Sequence | binding signal [1] [z-score] | binding signal [2] [z-score] | binding signal [3] [z-score] | binding signal [4] [z-score] | binding signal [5] [z-score] | binding signal [6] [z-score] | binding signal [7] [z-score]
CCGATTAACATCAAAAAATTCCCTGATGTTAATCGGGTCTTGATTCGCTTGACGCTGCTG | 6.84 | 10.3 | 9.33 | 5.79 | 8.53 | 8.5 | 6.48
CCGATTAACATCAAAATTCCCTATGATGTTAATCGGGTCTTGATTCGCTTGACGCTGCTG | 4.89 | 8.05 | 7.32 | 3.27 | 5.2 | 6.99 | 5.69
CCGATTAACATCACCGGGGATAGTGATGTTAATCGGGTCTTGATTCGCTTGACGCTGCTG | 3.55 | 2.68 | 3.34 | 3.83 | 2.1 | 1.82 | 2.98
CCGATTAACATCACGGGGATTTCTGATGTTAATCGGGTCTTGATTCGCTTGACGCTGCTG | 9.25 | 9.87 | 10.8 | 5.27 | 9.88 | 7.52 | 7.58
CCGATTAACATCACTTTTCCCCCTGATGTTAATCGGGTCTTGATTCGCTTGACGCTGCTG | 6.53 | 7.4 | 8.95 | 10.8 | 3.73 | 5.27 | 6.51
CCGATTAACATCAGGGGGAACCATGATGTTAATCGGGTCTTGATTCGCTTGACGCTGCTG | 7.4 | 6.04 | 7.3 | 8.58 | 5.08 | 4.5 | 5.84
CCGATTAACATCAGGGAACCCCCTGATGTTAATCGGGTCTTGATTCGCTTGACGCTGCTG | 13 | 11.8 | 10.7 | 3.7 | 11 | 11.1 | 7.62
CCGATTAACATCAAGGGGAAAATTGATGTTAATCGGGTCTTGATTCGCTTGACGCTGCTG | 7.28 | 8.8 | 11.5 | 8.77 | 4.19 | 7.23 | 6.72
CCGATTAACATCAGAATCCCCCCTGATGTTAATCGGGTCTTGATTCGCTTGACGCTGCTG | 9.22 | 7.84 | 8.55 | 7.63 | 8.81 | 7.37 | 7.06
CCGATTAACATCAGGGGGTTGGATGATGTTAATCGGGTCTTGATTCGCTTGACGCTGCTG | 4.25 | 3.25 | 4.6 | 2.05 | 4.45 | 3.38 | 4.51
CCGATTAACATCAAGGTTTCCCCTGATGTTAATCGGGTCTTGATTCGCTTGACGCTGCTG | 7.4 | 8.19 | 10.3 | 8.15 | 7.08 | 6.28 | 6.46
CCGATTAACATCACGGTTTCCCCTGATGTTAATCGGGTCTTGATTCGCTTGACGCTGCTG | 7.03 | 7.64 | 9.99 | 7.67 | 5.09 | 5.42 | 5.88
CCGATTAACATCACAAAGTCCCCTGATGTTAATCGGGTCTTGATTCGCTTGACGCTGCTG | 7.77 | 7.32 | 7.65 | 2.97 | 7.95 | 6.4 | 6.44
CCGATTAACATCAAAAATACCCCTGATGTTAATCGGGTCTTGATTCGCTTGACGCTGCTG | 7.44 | 8.45 | 7.96 | 6.5 | 7.71 | 7.5 | 6.44
CCGATTAACATCAAAATCCCAGTTGATGTTAATCGGGTCTTGATTCGCTTGACGCTGCTG | 1.67 | 1.47 | 1.74 | 1.27 | 5.96 | 1.75 | 1.82
CCGATTAACATCACTGAAATCCCTGATGTTAATCGGGTCTTGATTCGCTTGACGCTGCTG | 2.61 | 2.29 | 1.72 | 1.34 | 3.35 | 2.54 | 1.71
CCGATTAACATCAATTTTCCCCATGATGTTAATCGGGTCTTGATTCGCTTGACGCTGCTG | 6.24 | 7.68 | 9.27 | 9.2 | 2.3 | 5.53 | 6.08
CCGATTAACATCACCCCACCCCCTGATGTTAATCGGGTCTTGATTCGCTTGACGCTGCTG | 3.67 | 2.66 | 3.49 | 3.94 | 4.21 | 3.4 | 3.36
CCGATTAACATCAGGGGAAAGAATGATGTTAATCGGGTCTTGATTCGCTTGACGCTGCTG | 4.95 | 6.07 | 8.18 | 8.25 | 3.01 | 4.87 | 5.05
CCGATTAACATCAAAATAGTCCCTGATGTTAATCGGGTCTTGATTCGCTTGACGCTGCTG | 7.45 | 7.77 | 7.5 | 2.01 | 4.37 | 6.34 | 5.5
CCGATTAACATCAAACTCCCCCCTGATGTTAATCGGGTCTTGATTCGCTTGACGCTGCTG | 7.58 | 6.49 | 6.75 | 7.67 | 7.11 | 6.54 | 6.75
CCGATTAACATCAAAAATCCCCGTGATGTTAATCGGGTCTTGATTCGCTTGACGCTGCTG | 9.77 | 10.8 | 11.1 | 6.22 | 10.1 | 8.1 | 7.67
CCGATTAACATCAGGGAATCACCTGATGTTAATCGGGTCTTGATTCGCTTGACGCTGCTG | 6.2 | 6.62 | 6.17 | 2.45 | 10.3 | 6.99 | 5.35
CCGATTAACATCAGAAACACCCCTGATGTTAATCGGGTCTTGATTCGCTTGACGCTGCTG | 3.57 | 2.68 | 2.16 | 3.34 | 3.56 | 3.93 | 3.61
